# PrPC TRFRET: inhibitors of human cell surface prion protein PrPC, primary screen, cell-based, TR-FRET. Major prion protein (Homo sapiens), P04156. TR-FRET read-out. inhibition, % at 13.8 µM. actives 0.43% (n = 370,000). AID 720596, 2013; in the data active means inhibition above about 24%; further: 0% = median of the test wells and 100% = reference compound wells
# Sa RN4220 lethal: growth inhibition of S. aureus RN4220, primary screen, OD600. actives 0.33% (n = 330,000). 16 h. inhibition, % (concentration not given with the values). AID 1259311, 2017; in the data active means inhibition above about 85%;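 further: plate controls were untreated cells for no effect and reference antibiotic for full effect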
# PfHsp40 rescue: rescue of yeast from PfHsp40 toxicity, primary screen, S. cerevisiae, ATP luminescence | growth rescue, % at 12.5 µM | S. cerevisiae expressing PfHsp40, growth rescue | actives 0.68% (n = 340,000); in the data active means growth rescue above about 28%, passing the limit was not always enough; inconclusive means no clear call, values can overlap the other calls;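 further: yeast W303a lacking pdr1 and pdr3 grown in galactose medium; growth measured after three days at 30 °C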
# ugtP null kill: growth inhibition of ugtP-null S. aureus, primary screen, RN4220 ugtP deletion, OD600; 16 h; growth inhibition, % (test concentration not listed); actives 0.54% (n = 330,000); in the data active means growth inhibition above about 68%;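 further: plate controls were untreated wells for no effect and antibiotic for full effect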
# VHR inh abs: VHR1 phosphatase inhibitors, primary screen, biochemical, absorbance, uHTS; Dual specificity protein phosphatase 3 (Homo sapiens), P51452; recombinant VHR phosphatase, pNPP absorbance; inhibition, % at 13.3 µM; actives 0.52% (n = 290,000); AID 1654, 2009; in the data active means inhibition above about 50%
# Target sequence (P51452 whole entry, looked up): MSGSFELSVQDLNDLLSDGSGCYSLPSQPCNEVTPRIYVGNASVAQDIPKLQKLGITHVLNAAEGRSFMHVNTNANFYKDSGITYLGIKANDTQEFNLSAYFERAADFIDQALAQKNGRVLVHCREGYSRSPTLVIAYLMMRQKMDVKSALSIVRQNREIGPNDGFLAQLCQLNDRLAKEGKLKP
# * hit, by the source's call; u = inconclusive; x = no result given. This is a sample that favours compounds with a hit; in the whole collection about 1.8% have one here.
SMILES,PrPC TRFRET,Sa RN4220 lethal,PfHsp40 rescue,ugtP null kill,VHR inh abs
CCc1ccc2nc3c(c(C(=O)O)c2c1)CCC3,-6,0,1,0,-8
Cc1[nH]nc(SCC(=O)NC2CCCC2)c1[N+](=O)[O-],-2,3,-2,10,1
O=C(Oc1c(Cl)cc(Cl)c2cccnc12)c1ccco1,5,99*,-2,98*,4
OCC[C@H]1C[C@H](O)[C@@H](O)[C@@]2(Cc3ccccc3CO2)O1,1,x,-1,x,x
CC1SC(c2ccc(Cl)cc2Cl)NC1=O (stereo not given),0,-1,-1,3,57*
Oc1c(Cl)cc(Cl)cc1/C=C/c1ccc2cccc(O)c2n1,-5,91*,10,86,29
COC(=O)[C@@]12CCCCN1C(c1ccc(-c3ccc4c(c3)OCO4)c(OC)c1)C1C(=O)N(C)C(=O)C12 (stereo not given in full),x,3,x,-20,x
CCCCN(CCCC)C(=S)NN=Cc1c(C)[nH]n(-c2ccccc2)c1=O,x,4,x,-13,x
CC(C)C(=O)NC(c1ccco1)c1ccc2cccnc2c1O (stereo not given),10,x,297*,x,22
COc1cc(C=NNC(=O)c2ccc(COc3ccccc3Cl)o2)cc(Br)c1O,x,4,x,-7,x
CCOC(=O)NN=Cc1ccc(C)s1,x,2,x,0,x
COc1cc(/C=N/NC(=O)c2cc3ccccc3[nH]2)ccc1O,-8,x,0,x,57*
O=C(/C=C/c1cc(Br)ccc1O)c1ccco1,-8,91*,0,92*,4
Cc1ccccc1C=NNc1ccnc2cc(Cl)ccc12,x,98*,x,99*,x
Cc1oc2ccc(OC(=O)N(C)C)cc2c1C(=O)OC(C)C,-6,8,160*,11,3
Cc1ccc(C2(c3ccc(C)cc3)CC2C(=O)Nc2ccc([N+](=O)[O-])cc2O)cc1 (stereo not given),5,101*,273*,100*,24
Cc1ccc2nc(Cl)c3nnnn3c2c1,x,x,85*,x,12
O=c1oc(-c2ccccc2)cc(Cl)c1Cl,-3,11,556*,17,27
OC1OC(c2ccc3c(c2)OCO3)C2COC(c3ccc4c(c3)OCO4)C12 (stereo not given),x,3,x,6,x
Cc1cc(-c2nn(-c3ccccc3F)cc2CN2CCCC(O)C2)c(C)s1 (stereo not given),7,3,1,-2,53*
Cc1nn(-c2ccccc2)c(Cl)c1/C=C1\SC(=S)NC1=O,-7,100*,-1,99*,2
CCN1CCc2c(C#N)c(NCc3ccccc3)nc(N(CC)CC)c2C1,-9,6,0,-2,56*
COc1ccccc1-n1cnnc1SCc1csc(-c2ccccc2)n1,-2,11,0,-2,22
OC(CNCC1CCCCC1)COc1ccccc1 (stereo not given),6,2,1,12,51*
Cc1nc(CN2CCC(c3ccccc3)CC2)cc(=O)[nH]1,-6,0,-2,4,53*
SMILES,PrPC TRFRET,Sa RN4220 lethal,PfHsp40 rescue,ugtP null kill,VHR inh abs
CC1(C)C(O)CC[C@@]2(C)C1CC[C@]1(C)C2C(=O)C=C2C3C[C@@](C)(C(=O)O)CC[C@]3(C)CC[C@]21C (stereo not given in full),x,6,x,87*,x
CCC1=Nc2cc(C(=O)NCCN3CCCC3)ccc2Sc2ccccc21,-7,4,-1,-2,58*
C(#Cc1ccccc1)C[N+]1(CC#Cc2cccc3ccccc23)CCCC1,12,88,1,98*,-2
CCOC(=O)c1cnc(-n2nc(C)cc2C)nc1Nc1ccccc1OC,x,x,x,x,10
CCOC(=O)COc1c(C=NOC)cc(Cl)cc1OC,x,2,x,4,x
O=C(O)/C=C\C(=O)Nc1ccc(N2CCN(c3ccc(Cl)cc3)CC2)cc1,5,x,-1,x,11

# From PubChem
